# This is a sample that favours compounds with a hit; in the whole collection about 3.4% have one here.
# Gli-Sufu block – Gli-Sufu pathway antagonists, primary screen, luciferase luminescence, Sufu-KO-LIGHT cells, uHTS; Sufu-KO-LIGHT fibroblasts, Gli luciferase reporter luminescence; 340,000 tested, 0.74% active; AID 588413, 2011; inhibition, % at 5 µM;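 active = inhibition above about 55%, limit read from the data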;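 note: 0% = DMSO-treated cells and 100% = wells with medium but no cells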
# SMARCA2 activ – SMARCA2 (BRM) function activators, primary screen, cell-based, luminescence, high throughput; 370,000 tested, 1% active; MG213 cells, MMTV-luciferase reporter, dexamethasone, overnight; activation, % at 9.1 µM; AID 652017, 2013; in the data active = activation above about 7.8%;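 note: 0% = vehicle wells and 100% = reference activator wells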
# GalR3 antagonist – GalR3 antagonists in HEK293 cells, primary screen, cell-based, fluorescence readout; Galanin receptor type 3 (Homo sapiens), O60755; HEK293 GalR3-CNG cAMP membrane potential fluorescence; galR3 body fused to GalR1 C-terminus; inhibition, % at 3 µM; 360,000 tested, 0.44% active;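 active = inhibition above the screen-wide average plus 3 SD, cut at about 13% in these data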;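 note: forskolin and galanin both at EC90 stimulate the cells; cAMP rise reported by CNG channel membrane potential dye signal; 0% = forskolin plus galanin with DMSO and 100% = forskolin alone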
# Target sequence (O60755 1-299 limits assumed): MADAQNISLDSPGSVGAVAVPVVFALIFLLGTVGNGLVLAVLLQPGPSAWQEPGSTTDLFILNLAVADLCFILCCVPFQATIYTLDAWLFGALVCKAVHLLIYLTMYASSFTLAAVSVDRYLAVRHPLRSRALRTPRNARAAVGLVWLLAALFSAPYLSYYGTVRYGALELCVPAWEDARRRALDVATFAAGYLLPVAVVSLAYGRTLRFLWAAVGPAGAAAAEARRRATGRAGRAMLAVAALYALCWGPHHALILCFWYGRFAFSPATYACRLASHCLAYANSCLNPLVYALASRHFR
# COUP-TFII inh – NR2F2 transcriptional activity inhibitors, primary screen, cell-based, luciferase reporter, HEK293T, luminescence | COUP transcription factor 2 (Homo sapiens), P24468 | HEK293T NGFI-A luciferase reporter | inhibition, % at 8.6 µM | 370,000 tested, 0.7% active | AID 686940, 2013;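 active = inhibition above a per-plate cutoff, mean inhibition of test wells between control levels plus 3 SD, cut at about 38% in these data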;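 note: cells cotransfected with COUP-TFII expression vector driving the NGFI-A reporter; 0% = median of COUP-TF2 test wells and 100% = reporter-only cells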
# H9c2 protect – cardioprotection against H2O2-induced cell death, primary screen, uHTS, H9c2 cells, ATPLite luminescence; 360,000 tested, 0.63% active; protection from H2O2 cell death, % at 20 µM; H9c2 cardiomyocytes, H2O2 injury protection, 2 h;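 active = compounds giving at least 50% protection of heart cells from peroxide-induced death in the single-dose screen, raw or plate-pattern-corrected value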;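 note: 0% = DMSO wells with peroxide and 100% = DMSO wells without peroxide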
# FXN GAA850 act – FXN promoter activators, primary screen, cell-based, luciferase luminescence, HEK293 lucGAA850 | HEK293 lucGAA850 FXN promoter luciferase reporter, 24 h; percent of 10 µM SAHA response | activation, % at 6 µM | 360,000 tested, 0.56% active | AID 540364, 2011;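 active = activation above the average of all compounds screened plus 3 SD, cutoff fixed separately per campaign, cut at about 7.5% in these data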;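 note: 0% = DMSO wells and 100% = 10 µM SAHA wells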
# Gal4-VP16 ctr – Gal4-VP16 luciferase reporter inhibitors, counter-screen for COUP-TFII antagonist project, cell-based, luminescence, HEK293 | shares compounds with COUP-TFII inh | inhibition, % at 8.5 µM | 2,500 tested, 25% active | AID 687007, 2013; in the data active = inhibition above about 13%
# NR2F2 inh conf – NR2F2 transcriptional activity inhibitors, confirmation, cell-based, luciferase reporter, HEK293, triplicate. shares compounds with COUP-TFII inh. inhibition, % at 8.5 µM. AID 687008, 2013. HEK293 NGFI-A luciferase reporter, luminescence. 2,500 tested, 45% active;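 active = mean inhibition over three repeats above a set limit taken from the earlier primary screen, cut at about 38% in these data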;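 note: 100% = cells given the luciferase reporter alone without the COUP-TF2 vector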
# * = called active by the depositor; nt = no result given.
SMILES,Gli-Sufu block,SMARCA2 activ,GalR3 antagonist,COUP-TFII inh,H9c2 protect,FXN GAA850 act,Gal4-VP16 ctr,NR2F2 inh conf
O=C(Nc1ccc(Cl)cn1)C1CCN(S(=O)(=O)c2cccs2)CC1,4,-6,0,53*,2,-2,6,32
CC(C)(C)c1ccc(CC(=O)N2CCC2(C)C(=O)Nc2cnc3ccccc3c2)cc1 (centres undefined),nt,-10,-8,41*,-23,-1,-5,12
COc1cccc(Oc2ccc(S(=O)(=O)N3CCOCC3)cc2[N+](=O)[O-])c1,10,-2,-5,44*,-7,1,-9,0
CCn1nc(C)c(CNC(=O)c2cc(COc3ccc(F)cc3Cl)on2)c1C,15,-6,4,41*,-14,-4,9,44*
Cc1cc(C(=O)Nc2cccnc2)no1,4,nt,nt,nt,1,3,nt,nt
Cc1noc(C)c1CSCC(=O)N1CCN(c2ccc([N+](=O)[O-])cc2)CC1,7,-7,-5,38*,-21,-2,2,26
NCCCNc1nc(N)c([N+](=O)[O-])c(NC2CCCCC2)n1,16,0,-15,41*,2,-8,-26,24
Cc1ccc(CSc2nnc(-c3cc(-c4ccc(C)cc4)n[nH]3)n2N)cc1,nt,-3,nt,-9,nt,nt,nt,nt
Cc1ccccc1NC(=O)OC1CCC12CCCCC2 (centres undefined),nt,-4,nt,-9,nt,nt,nt,nt
C[C@H](NC(=O)c1nc[nH]c1C(=O)NC(c1ccccc1)c1ccccc1)C(=O)OC(C)(C)C,5,-1,-2,-8,43,0,nt,nt
OC[C@@H]1CN(Cc2ccc(-c3ccccc3)cc2)C[C@H](n2cnc3c(NC4CCC4)ncnc32)O1,nt,-5,3,69*,-10,-5,-4,45*
CC(C)N1CCc2c(sc(NC(=O)c3nc4ccccc4s3)c2C(N)=O)C1,7,-3,-5,38*,11,-4,-9,6
Cc1ccc(S(=O)(=O)N(C)c2ccc(OCC(=O)Nc3nc4ccccc4s3)cc2)cc1,15,-6,-8,39*,-21,0,5,28
O=C1NC(Cc2ccc(O)cc2)c2nc3ccc(F)cc3c(=O)n2-c2ncccc21 (centres undefined),nt,-1,-7,8,17,0,nt,nt
CNC(=O)NC(=O)C(C)OC(=O)c1c2c(nc3ccccc13)/C(=C/c1cccs1)CC2 (centres undefined),38,1,-2,46*,13,4,-37,-15
CCOC(=O)c1sc2nc(CSc3ccccc3)nc(NCCN(C)C)c2c1C,16,3,-7,-13,15,-1,nt,nt
COc1cccc(OCc2cc(C(=O)N(Cc3nccn3C)C(C)C)no2)c1,44,2,-6,-2,6,-1,nt,nt
Cc1ccc(C(=O)Nc2ccc3c(c2)nc2n3CCSC2)cc1,-112,4,-5,-67,-14,2,nt,nt
CCN1CCN(C(=O)c2cc(COc3ccc4ncccc4c3)on2)CC1,30,-5,-5,38*,-22,-2,-2,19
O=C(COC(=O)c1ccc[nH]c1=O)Nc1ccc(N2CCCCC2)cc1,54,-10,-2,86*,-10,-12,77*,71*
Cn1c(=O)n(C)c2cc(N3CCCCC3)c(NC(=O)c3ccccc3)cc21,10,1,3,-14,13,3,nt,nt
C#CCN(C[C@@H]1[C@@H](OC(=O)NCC2CCCCC2)[C@@H](OC(=O)NCC2CCCCC2)Cn2c(=O)ccc(=O)n21)S(=O)(=O)c1ccc(C)cc1,nt,-7,-7,54*,-25,-8,45*,57*
CCOC(=O)[C@]12CCCC=C1N(CCCOC)C(=O)[C@@H]2CC(=O)N1CCN(C(=O)c2ccco2)CC1,nt,-2,nt,-4,nt,nt,nt,nt
COc1cc(CC(=O)Nc2cccc(SC)c2)cc(OC)c1OC,26,-4,-5,37*,-15,-2,-1,7
O=C1NC(Cc2ccc(O)cc2)c2nc3ccc(Cl)cc3c(=O)n2-c2cc3ccccc3cc21 (centres undefined),nt,-5,-6,41*,5,-12,0,3
SMILES,Gli-Sufu block,SMARCA2 activ,GalR3 antagonist,COUP-TFII inh,H9c2 protect,FXN GAA850 act,Gal4-VP16 ctr,NR2F2 inh conf
CC(=O)N1c2ccc(S(=O)(=O)N3CCCC(C(=O)Nc4ccc(F)cc4)C3)cc2CC1C (centres undefined),14,-7,2,46*,-29,-4,3,22
O=c1[nH]nc(SCc2nnc(-c3cccc(Cl)c3)o2)n1C1CCCCC1,1,-5,-3,6,-24,0,nt,nt
CCOc1ccc(C(=O)Nc2nc3ccccc3[nH]2)cc1OCC,35,-2,-6,52*,-23,2,-82,4
COc1ccc(C)cc1Nc1n[n+](-c2ccccc2)c(-c2c(OC)ccc3ccccc23)s1,33,-7,-3,43*,-19,-6,2,28
CN(C)S(=O)(=O)c1ccc(Cl)c(NC(=O)COC(=O)CCC2CCCCC2)c1,-1,-3,-1,18,3,1,nt,nt
O=S(=O)(c1cccs1)N1CCN(c2ccccc2Cl)CC1,-9,3,4,8,-12,3,nt,nt
COc1ccc(-c2oc3ncnc(NCCCN4CCOCC4)c3c2-c2ccc(OC)cc2)cc1,5,0,3,-12,-8,3,nt,nt
O=C(Nc1ccccc1)c1ccn[nH]1,3,6,-2,-34,7,4,nt,nt
COc1ccc2nc(NC(=O)c3cc(C)oc3C)sc2c1,-78,2,-4,-22,-19,2,nt,nt
COc1cccc(NC(=O)CN(C)C(=O)COc2ccccc2Cc2ccccc2)c1,-3,-4,-1,14,-5,0,nt,nt
CC(C)(C)c1csc(NC(=O)c2ccccc2O)n1,-55,1,-8,-20,-19,5,nt,nt
Oc1cccc(C(Nc2nccs2)c2ccc3cccnc3c2O)c1 (centres undefined),23,-5,-4,8,41,-3,nt,nt
